The full ranking holds about 68,000 sequences; the median of “fluorescence intensity (a.u.)” is about 9,100, and the highest 2% start at about 16,000. The sample as a whole holds a higher share of the highest values than the screen did.
Each sequence was assayed against OsWRKY34 (Oryza sativa, UniProt Q0JBA9 1-250) (assay: protein-binding microarray (RPBM); PBS, 2% BSA, 51.3 ng/ul salmon testes DNA, 50 uM zinc acetate, 200 nM TF, 25 C, 1 h; high values mean tight binding). Conditions: protein: recombinant; tags: N-terminal polyhistidine and DsRed monomer fusion (pET32a); label: CyDye5-dUTP incorporated in the synthesized complementary strand; 3' TTTTT single-stranded linker to array surface; dsDNA, one strand shown.
In short: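 Transcription factors, each fused N-terminally to a polyhistidine tag and DsRed, were expressed in E. coli BL21-CodonPlus and purified on Ni–NTA. A custom Agilent array was made double-stranded by primer extension with Cy5-dUTP and blocked with 2% BSA. It was incubated with 200 nM protein in PBS, 2% BSA, salmon testes DNA and 50 µM zinc acetate at 25 °C for 1 h, then washed. The binding signal is per-feature fluorescence intensity (arbitrary units) read on an Axon 4000B scanner.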

Sequence of OsWRKY34 (Q0JBA9 entry or part of it): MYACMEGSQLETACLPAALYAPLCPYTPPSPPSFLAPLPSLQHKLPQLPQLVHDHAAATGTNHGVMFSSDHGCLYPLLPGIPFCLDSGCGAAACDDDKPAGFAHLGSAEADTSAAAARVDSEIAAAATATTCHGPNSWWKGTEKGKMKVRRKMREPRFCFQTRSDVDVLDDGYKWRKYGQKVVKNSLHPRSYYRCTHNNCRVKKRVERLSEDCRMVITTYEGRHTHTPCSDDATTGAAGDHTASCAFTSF

Sequence | binding signal
CCCACCAGGCCACCAAACTCTCTCGGGCCGAAACGGTCAACGGAGTCACCTAGTGCAG | 8380 fluorescence intensity (a.u.)
AATTTCGTTTTTAATACGCCCAGTGAAATTTGCTGTCTAGCGGAGTCACCTAGTGCAG | 17500 fluorescence intensity (a.u.)
TGTCACATTTTTCGTCGTCTCCATCTTCATCTTCTTGTCGCGGAGTCACCTAGTGCAG | 11200 fluorescence intensity (a.u.)
TCAGCTATCATAGTCTTCTAGAATGCTCTTCTTGTCAGATCGGAGTCACCTAGTGCAG | 8220 fluorescence intensity (a.u.)
TCTGCGAGGAAGAACCCATTCAGATTACGCTGCATTTTTTCGGAGTCACCTAGTGCAG | 8660 fluorescence intensity (a.u.)
CCCCACATTTTCTTTCACCTTCTCTTCCATTCCACCTCTCCGGAGTCACCTAGTGCAG | 10100 fluorescence intensity (a.u.)
AAATTAAATTTAAAAATTTAAATTTTGACTTTTTCTTGACCGGAGTCACCTAGTGCAG | 8250 fluorescence intensity (a.u.)
GCTGCTGGTGGTGGTAGTAGGACTTGGGGCTCGTGTTGTGCGGAGTCACCTAGTGCAG | 9720 fluorescence intensity (a.u.)
TGACATGGTTGTTAGGGTTTGCGAGCAAATTTTCGTGGGGCGGAGTCACCTAGTGCAG | 10100 fluorescence intensity (a.u.)
GACCTTTGGGTAGGGGTGGGGATGGGGCGAAATTACTAAACGGAGTCACCTAGTGCAG | 30300 fluorescence intensity (a.u.)
CCTTTTTTTTTCCGAGTGTGTGGCTCTCAGATGGAGTTAGCGGAGTCACCTAGTGCAG | 8450 fluorescence intensity (a.u.)
CTTTTCTAGCCGTTCACTTTTTTTTACCACAGTAGTTTTTCGGAGTCACCTAGTGCAG | 16600 fluorescence intensity (a.u.)
GGTTTCGGTCTCGGTTTTTTCGGTTCGGTTCTTCGGTTCGCGGAGTCACCTAGTGCAG | 9660 fluorescence intensity (a.u.)
TTGTTGCAGCCTCGCAGTAAGATTCCTTGTTTTTCTTAGCCGGAGTCACCTAGTGCAG | 8620 fluorescence intensity (a.u.)
CATTCACAACATCAAATTACATCTGCAGAGAGATCGCTCGCGGAGTCACCTAGTGCAG | 33900 fluorescence intensity (a.u.)
TCGTGTTGGTGGTGGTGGTGGTGTGCGGGCGGGCGGGCGCCGGAGTCACCTAGTGCAG | 33300 fluorescence intensity (a.u.)
TCTCTTCTTCTTCTCCAACTTCTTTTTTCTCTTCTTCTTCCGGAGTCACCTAGTGCAG | 9680 fluorescence intensity (a.u.)
AGGTGTGTATCGTACCGTGGCGGGCGCTTTCCTGGTGGGGCGGAGTCACCTAGTGCAG | 10200 fluorescence intensity (a.u.)
AGAGAGAGGTTGCTGTTTCGATGCGTATTTCTGCAGCTTTCGGAGTCACCTAGTGCAG | 10100 fluorescence intensity (a.u.)
CTAGATTCGTTTTTTATGGGGTGGAGGGAGTACATGCCTTCGGAGTCACCTAGTGCAG | 12800 fluorescence intensity (a.u.)
TGGAGGTGGGGAGGATGCGGGAGAGGGAGGTGATGATGGGCGGAGTCACCTAGTGCAG | 8790 fluorescence intensity (a.u.)

Sequence | binding signal
CGAGAGATCGTTGCCCTCCGTATCCACTACTACTACACTCCGGAGTCACCTAGTGCAG | 8310 fluorescence intensity (a.u.)
AGAACGAACAGTCAAACATATGCTAAAAAGTCAACGGTGTCGGAGTCACCTAGTGCAG | 10200 fluorescence intensity (a.u.)
TTTGCAATATCAGGGGTGTGTTACATATGTATTTCGATTTCGGAGTCACCTAGTGCAG | 12400 fluorescence intensity (a.u.)
CTTCTCCTGCTTGTTTCCTTGTCTTGTGGTGCATCACATCCGGAGTCACCTAGTGCAG | 8810 fluorescence intensity (a.u.)
CACCCTCGTTTCCACCCGCGCCCGCGCGCCGCGCGCCACTCGGAGTCACCTAGTGCAG | 10800 fluorescence intensity (a.u.)
CAACACATCTCTTGCATTTTTTTTTCTTTGCATTCTCATTCGGAGTCACCTAGTGCAG | 8200 fluorescence intensity (a.u.)
TTGCTTGTGTTGGGCCGTAGGGTTTTTGTTTTTTTTTTTGCGGAGTCACCTAGTGCAG | 8410 fluorescence intensity (a.u.)
ACCGACTCAAAAACCTAACGGCACTTTTTTTATTTTCAACCGGAGTCACCTAGTGCAG | 10600 fluorescence intensity (a.u.)
GTCATTGGTGGTTTATATTGTTTGGCTTTTTTCCGGATTACGGAGTCACCTAGTGCAG | 18500 fluorescence intensity (a.u.)
ATCGCGAAGTTCGCGACCCGATTCCTCTCCGCCCGCCATGCGGAGTCACCTAGTGCAG | 8380 fluorescence intensity (a.u.)
TAGGTGGTGTTTGGTTTATGGATCAGGTGGGTTGGGTTGGCGGAGTCACCTAGTGCAG | 8740 fluorescence intensity (a.u.)
ATAAAACAAATGATCAAACGTTGAATAAAAAGTCAACGGCCGGAGTCACCTAGTGCAG | 11100 fluorescence intensity (a.u.)
TTGAGAGCTGGAGGCGCAGGCTGGGATCGGCGGAGCCATGCGGAGTCACCTAGTGCAG | 63200 fluorescence intensity (a.u.)
CTATTATAGCGTGTCGGACACTGACTCCTCCCATGTTCCTCGGAGTCACCTAGTGCAG | 11100 fluorescence intensity (a.u.)
TGGTTTTTCATTTTGTGTGCGTGTGCACGTTTGTGTGGGGCGGAGTCACCTAGTGCAG | 12700 fluorescence intensity (a.u.)
AGTCTGGATTCTTGGAGGTCAACTTTGGTCAACGGTGGGGCGGAGTCACCTAGTGCAG | 14200 fluorescence intensity (a.u.)
GGTTTCAAGAAAAGGAAAAGAAAAACTAAACGTAGTATAACGGAGTCACCTAGTGCAG | 11300 fluorescence intensity (a.u.)
GGAACGGCCAGCGGCGGCGGCGGGTAGGGTGGGGTGGGGCCGGAGTCACCTAGTGCAG | 21600 fluorescence intensity (a.u.)
TTTAACCTAAACCACATGTGAATTTCTTCTTATGTATTCCCGGAGTCACCTAGTGCAG | 8700 fluorescence intensity (a.u.)
GGTGTTGGGTGTTTGTTCGTTGGTTCCGCTGCTGCTGTTGCGGAGTCACCTAGTGCAG | 8180 fluorescence intensity (a.u.)
TTACAAACAAAAACTCAAAATCCCTTATATTTTGGGACAGCGGAGTCACCTAGTGCAG | 64700 fluorescence intensity (a.u.)
